# Laboratory results taken from PubChem BioAssay.
# Records with an inconclusive call do not appear. Calls of active or inactive are those of the source. Unless noted, no cut-off is given here; in the data, nearly all actives have AC50 up to about 26 µM.
# What was measured:
# [1] = viability loss in pontine glioma line – cell-based, SU-DIPG-XVII, MIPE5.0, CellTiter-Glo, qHTS, dose response (AID 1347060); settings: CellTiter-Glo ATP luminescence;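 for AC50: cells exposed to compound for 48 hours before viability readout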
# [2] = viability loss in pontine glioma line – cell-based, SU-DIPG-XIII, MIPE4.0, CellTiter-Glo, qHTS, dose response (AID 1347061; cut-off not given, nearly all actives have AC50 up to about 37 µM;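 note: cells exposed to compound for 48 hours before readout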); settings: CellTiter-Glo ATP luminescence
# [3] = viability loss in pontine glioma line – cell-based, JHH-DIPG-1, MIPE4.0, CellTiter-Glo, qHTS, dose response (AID 1347062; cut-off not given, nearly all actives have AC50 up to about 27 µM;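 for AC50: cells exposed to compound for two days before readout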); settings: JHH-DIPG-1 viability, CellTiter-Glo ATP luminescence
# [4] = viability loss in pontine glioma line – cell-based, SU-DIPG-IV, MIPE4.0, CellTiter-Glo, qHTS, dose response (AID 1347063; cut-off not given, nearly all actives have AC50 up to about 30 µM;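 note: compound exposure lasted 48 hours before the viability readout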); settings: CellTiter-Glo ATP luminescence
# [5] = viability loss in pontine glioma line – cell-based, SU-DIPG-XXV, MIPE5.0, CellTiter-Glo, qHTS, dose response (AID 1347065); settings: CellTiter-Glo ATP luminescence;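 note: cells exposed to compound for 48 hours before ATP readout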
# [6] = JHH-DIPG-1 glioma cell viability, MIPE5.0 library, CellTiter-Glo luminescence, qHTS (AID 1347067); settings: JHH-DIPG-1 glioma viability, CellTiter-Glo ATP luminescence;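 note: cells exposed to compound for 48 hours before readout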
# [7] = growth inhibition of DIPG cells – cell-based, MIPE5.0 library, qHTS (AID 1347068; cut-off not given, nearly all actives have IC50 up to about 30 µM;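 for IC50: cells exposed to compound for 48 hours before viability readout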); settings: SU-DIPG-XXV viability
# [8] = growth inhibition of DIPG cells – cell-based, MIPE4.0 library, CellTiter-Glo luminescence, qHTS (AID 1347066; cut-off not given, nearly all actives have AC50 up to about 30 µM;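 note: cells exposed to compound for 48 hours before readout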); settings: SU-DIPG-VI viability, CellTiter-Glo ATP luminescence
# [9] = compounds altering HSF1 focus formation in cells – imaging, Selleck Cancer Library (AID 1347162; in the data active = plate-normalised HSF1 focus index below about 0.46); settings: human cells, HSF1 nuclear foci imaging, at 10 µM; SSMD: measured here: HSF1 foci SSMD mean; cell count: measured here: cell number; plate-normalised HSF1 focus index: stronger effect = lower value
# [10] = growth inhibition, single agent or in combination, cell-based, chromothripsis tumors, cisplatin or BGB combos (AID 1671449; in the data active = inhibition above about 80%;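 note: cells exposed for 96 hours; 0% = vehicle DMSO and 100% = killing by high DMSO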); settings: LFS_MB_P medulloblastoma cells
# [11] = growth inhibition, single agent and combos, cell-based, chromothripsis tumors, cisplatin or BGB combos (AID 1671450; in the data active = inhibition above about 80%;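 note: cells exposed to compound for four days; 0% = vehicle DMSO and 100% = cell killing by high DMSO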); settings: HDN33 neuroblastoma cells, stronger effect = higher value
# [12] = growth inhibition, single agents and combos, ICB984, cell-based, cisplatin or BGB combos, synergistic combos for chromothripsis tumors (AID 1671451; call rule not given here;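 note: cells exposed for 96 hours before readout; 0% = vehicle DMSO and 100% = killing by high DMSO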); settings: ICB984 medulloblastoma cells, drug combinations, stronger effect = higher value
# [13] = growth inhibition, single agents and combos, HTB85, cell-based, BGB or cisplatin IC20 combos, synergistic combos for chromothripsis tumors (AID 1671453; in the data active = inhibition above about 80%;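 note: cells exposed for 96 hours before readout; 0% = vehicle DMSO and 100% = high DMSO killing control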); settings: HTB85 osteosarcoma cells, drug combinations, stronger effect = higher value
# [14] = growth inhibition, MDA-MB-436, cell-based, BGB or cisplatin combos, synergistic combos for chromothripsis tumors (AID 1671458; call rule not given here;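 note: cells exposed for 96 hours; 0% = vehicle DMSO and 100% = killing by high DMSO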); settings: MDA-MB-436 breast carcinoma growth inhibition, drug combinations, stronger effect = higher value
# [15] = BT084 cell growth, single and combined drugs, ICGC_MB145, cisplatin and BGB IC40 combos (AID 1671461; in the data active = inhibition above about 80%;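 note: cells exposed to drugs for 96 hours; 0% = vehicle DMSO and 100% = high DMSO full killing control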); settings: BT084 medulloblastoma cells, drug combinations, stronger effect = higher value
# [16] = RCMB18 cell growth, single agent and combined, cisplatin and BGB IC40 combos (AID 1671462; in the data active = inhibition above about 80%;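 note: cells exposed to compound for four days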); settings: RCMB18 medulloblastoma cells, stronger effect = higher value
structure (smiles),measurement,setting,value
COC1CCC(N(C(=O)C2CCC(C)CC2)c2cc(C3=CCCCC3)sc2C(=O)O)CC1 (stereo unspecified),outcome,[1],inactive
same,outcome,[2],inactive
same,outcome,[3],inactive
same,outcome,[4],inactive
same,outcome,[5],inactive
same,outcome,[6],inactive
same,outcome,[7],inactive
CC(C)(F)C[C@H](N[C@@H](c1ccc(-c2ccc(S(C)(=O)=O)cc2)cc1)C(F)(F)F)C(=O)NC1(C#N)CC1,outcome,[1],inactive
same,outcome,[2],inactive
same,outcome,[3],inactive
same,outcome,[4],inactive
same,outcome,[5],inactive
same,outcome,[8],inactive
same,outcome,[6],inactive
same,outcome,[7],inactive
CC(=O)N[C@H]1[C@H](O[C@@H]2c3ccc(c(Cl)c3)Oc3cc4cc(c3O[C@@H]3O[C@H](CO)[C@@H](O)[C@H](O)[C@H]3NC(=O)CCCCCCCC(C)C)Oc3ccc(cc3Cl)C[C@H]3NC(=O)[C@H](N)c5ccc(O)c(c5)Oc5cc(O)cc(c5)[C@H](NC3=O)C(=O)N[C@H]4C(=O)N[C@H]3C(=O)N[C@@H]2C(=O)N[C@@H](C(=O)O)c2cc(O)cc(O[C@H]4O[C@H](CO)[C@@H](O)[C@H](O)[C@@H]4O)c2-c2cc3ccc2O)O[C@H](CO)[C@@H](O)[C@@H]1O,outcome,[1],inactive
same,outcome,[2],inactive
same,outcome,[3],inactive
same,outcome,[4],inactive
same,outcome,[5],inactive
same,outcome,[8],inactive
same,outcome,[6],inactive
same,outcome,[7],inactive
CCNC(=O)CCC/C=C\C[C@@H]1[C@@H](/C=C/C(O)CCc2ccccc2)[C@@H](O)C[C@@H]1O (stereo partly specified),outcome,[1],inactive
same,outcome,[2],inactive
same,outcome,[3],inactive
same,outcome,[4],inactive
same,outcome,[5],inactive
same,outcome,[8],inactive
same,outcome,[6],inactive
same,outcome,[7],inactive
C=C1C(=O)OC(CCCCCCCC)C1C(=O)O (stereo unspecified),outcome,[1],inactive
same,outcome,[2],inactive
same,outcome,[3],inactive
same,outcome,[4],inactive
same,outcome,[5],inactive
same,outcome,[8],inactive
same,outcome,[6],inactive
same,outcome,[7],inactive
Cc1ccc([N+](=O)[O-])cc1S(=O)(=O)N(C)/N=C/c1cnc2ccc(Br)cn12,AC50,[1],132 nM (active)
same,AC50,[2],20.9 nM (active)
same,AC50,[3],33.2 nM (active)
same,AC50,[4],23.5 nM (active)
same,AC50,[5],118 nM (active)
same,AC50,[8],132 nM (active)
same,AC50,[6],166 nM (active)
same,IC50,[7],235 nM (active)
same,SSMD,[9],7.37
same,cell count,[9],7410
same,plate-normalised HSF1 focus index,[9],1.46 (inactive)
same,inhibition,"[10]; at 0.5 µM, stronger effect = higher value",-21.6% (inactive)
same,inhibition,"[10]; measured here: combination with BGB IC20, at 0.005 µM",-7.86%
same,inhibition,"[10]; measured here: combination with BGB IC40, at 0.005 µM",-33.9%
same,inhibition,"[10]; measured here: combination with BGB IC40, at 0.05 µM",-17.7%
same,inhibition,"[10]; measured here: combination with cisplatin, at 0.5 µM, stronger effect = higher value",-8.16%
same,inhibition,"[10]; measured here: combination with cisplatin, at 5 µM, stronger effect = higher value",118%
same,inhibition,"[11]; BGB combo, at 5 µM",98.8%
same,inhibition,[11]; at 0.5 µM,82.5% (active)
same,inhibition,"[11]; cisplatin combo, at 5 µM",99.4%
same,inhibition,"[11]; measured here: with BGB IC20 combination, at 0.5 µM",82.3%
same,inhibition,"[11]; measured here: with cisplatin IC20 combination, at 0.5 µM",89%
same,inhibition,"[11]; single agent, at 5 µM",99.6%
same,inhibition,"[12]; BGB IC20 combo, at 0.005 µM",93.2%
same,inhibition,"[12]; BGB IC40 combo, at 0.005 µM",89.9%
same,inhibition,"[12]; BGB IC40 combo, at 0.05 µM",99.2%
same,inhibition,[12]; at 0.5 µM,-28.7% (inactive)
same,inhibition,"[12]; cisplatin combo, at 0.05 µM",99.2%
same,inhibition,"[12]; cisplatin combo, at 0.5 µM",-32.2%
same,inhibition,"[12]; cisplatin combo, at 5 µM",-58%
same,inhibition,"[12]; measured here: 5 uM single agent, at 5 µM",-16.2%
same,inhibition,[13]; at 0.5 µM,84.8% (active)
same,inhibition,"[13]; measured here: with BGB IC20, at 0.5 µM",92.6%
same,inhibition,"[13]; measured here: with BGB IC20, at 5 µM",100%
same,inhibition,"[13]; measured here: with cisplatin IC20, at 0.5 µM",90.8%
same,inhibition,"[13]; measured here: with cisplatin IC20, at 5 µM",99.6%
same,inhibition,"[13]; single agent, at 5 µM",99.9%
same,inhibition,[14]; at 0.5 µM,77.8% (inactive)
same,inhibition,"[14]; measured here: BGB combination, at 0.5 µM",73.3%
same,inhibition,"[14]; measured here: BGB combination, at 5 µM",54%
same,inhibition,"[14]; measured here: cisplatin combination, at 0.5 µM",77.3%
same,inhibition,"[14]; measured here: cisplatin combination, at 5 µM",74.2%
same,inhibition,[15]; at 0.5 µM,17.8% (inactive)
same,inhibition,"[15]; cisplatin combination, at 0.5 µM",8.05%
same,inhibition,"[15]; cisplatin combination, at 5 µM",-42.9%
same,inhibition,"[15]; measured here: BGB IC40 combination 0.05 uM, at 0.05 µM",16.7%
same,inhibition,"[15]; single agent, at 5 µM",-25%
same,inhibition,[16]; at 0.5 µM,68.3% (inactive)
same,inhibition,"[16]; cisplatin combo, at 5 µM",59.8%
same,inhibition,"[16]; measured here: BGB IC40 combination, at 0.05 µM",-12.7%
same,inhibition,"[16]; measured here: combination with cisplatin, at 0.5 µM",58.3%
same,inhibition,"[16]; single agent, at 5 µM",76.8%
